From PubChem BioAssay (NCI) come the findings set out here.

Compounds without any hit were thinned out: in the full panel of roughly 83,000, 20% have a hit.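 Negative percent growth values reflect cell death: -40 means 40% of the cells present at the start died, and -100 means all died.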 Active and inactive are the calls of the source. Rule for the calls: active = growth percent below 10; inactive = the rest.

The test system of one test is MCF7 breast. Kind of test: NCI-60 one-dose screen, 48 h (100 = growth as untreated, 0 = no growth, -100 = all killed). To be noted: 10 µM.
For `Cc1ccc(CSc2nc(Cl)c(C#N)c(-c3ccc(F)cc3)n2)cc1`, the growth was 72.9% (inactive).
Take `COc1cc(/C=C/C(=O)c2ccc(F)cc2)ccc1Oc1nc(Nc2ccc(F)cc2)nc(N(C)C)n1`: the growth was 16.6% (inactive).
Same read-out and setting: the value for `COc1cc2oc(-c3cccc(C(=O)Nc4ccc(Cl)cc4)c3)cc(=O)c2c(OCCNC(=O)CNC(=O)OC(C)(C)C)c1OC` was 42% (inactive).

For a further test, the system named is HCT-116 colon. The description is as above. Conditions: 10 µM.
Consider `O=C(/C=C/Nc1ccc(F)cc1F)c1ccc2c(c1)Nc1ccccc1S2`, for which the growth was 58.6% (inactive).
The same measure, in the same setting: the result for `C=C1CC[C@H](C(=C)C)[C@H]2C=C(C)C(=O)C3=C(C(=O)[C@@](C)(O)C3)[C@H]12` reads 12.2% (inactive).
Same read-out and setting: the result for `CN(CCO)c1oc(-c2ccccc2)nc1[P+](c1ccccc1)(c1ccccc1)c1ccccc1` reads 6.5% (active); that for `O=C(CNc1nc(-c2ccccc2)cs1)Nc1ccc([N+](=O)[O-])cc1Cl`, 21.4% (inactive); that for `COc1ccc(CCN2C(=O)/C(=C/c3csc(C#N)n3)SC2=S)cc1OC`, -69.1% (active).
As to `Cc1ccc([N+](=O)[O-])c(C(=O)Nc2ccc(-c3ccc4c(c3)NC(=O)/C4=C\c3ccc[nH]3)cc2)c1`, the growth is 55.9% (inactive).
Take `COc1ccc(-c2nc(S(=O)(=O)c3ccccc3)c(S(C)(=O)=O)o2)cc1`: the growth is 0.823% (active).
For the compound `Cc1ccc(-c2ccc(SCC(=O)Nc3ccc(Cl)c(C(F)(F)F)c3)nn2)cc1`, the growth is 10.3% (inactive).
For the compound `Cc1ccn2c(C(=O)c3ccc(Br)cc3)cc(-c3cc(-c4ccc(N(C)C)cc4)c(C#N)c(N)n3)c2c1`, the growth was 36.2% (inactive).
Take `O=c1[nH]c2ccccc2cc1CSc1ccc(Nc2nccc(-c3ccc(Cl)cc3)n2)cc1`: the growth was -38.6% (active).
As for `CC1(C)CC[C@]2(C(=O)Nc3ccccc3)CC[C@]3(C)C(=CC[C@@H]4[C@@]5(C)CC[C@H](N)C(C)(C)[C@@H]5CC[C@]43C)[C@H]2C1`, the growth is -99.5% (active).
Consider `Cc1ccc(NC(=O)NCn2c(=O)[nH]c3ccccc3c2=O)cc1`, for which the growth was 60.1% (inactive).
In the case of `COc1cc(/C=C/C(=O)c2cc(OC)c(OC)c(OC)c2)ccc1Oc1nc(Nc2ccc(F)cc2)nc(N(C)C)n1`, the growth was -77.6% (active).
For `Cn1cc(/C=N/Nc2ccnc3cc(Cl)ccc23)c2ccccc21`, the growth is -46.5% (active).
With `N#Cc1ccc(-c2nn(-c3ccc(C(=O)O)cc3)cc2CNc2cc(Cl)cc(C(F)(F)F)c2)cc1`, the growth was -2.71% (active).
For `O=C1NC(=NC23CC4CC(CC(C4)C2)C3)N/C1=C\c1ccc2ncccc2n1`, the growth is 17.9% (inactive).
As to `COc1ccc(/C=C/C(=O)c2ccc(NC(=O)CN3C(=O)NC(C)(c4ccccc4)C3=O)cc2)cc1` (stereo not given), the growth is 12.8% (inactive).
For the compound `O=C(c1ccc(Cl)cc1)C1[C@H](c2ccccc2Br)[C@@H](c2ccccc2)NC12C(=O)Nc1ccc(Cl)cc12` (stereo not given in full), the growth is 7.63% (active).
`O=C1CCC(N2Cc3cc(NC(=O)COc4ccccc4)ccc3C2=O)C(=O)N1` (stereo not given): the growth was 103% (inactive).
Consider `CC1(c2ccccc2)NC(=O)N(CC(=O)Nc2ccc(C(=O)/C=C/c3ccc(Cl)cc3)cc2)C1=O` (stereo not given), for which the growth was -69.1% (active).
Still for that read-out and setting: the value for `C#CCNC(=O)CCC(=O)OC[C@]12CC[C@@H](C(=C)C)[C@@H]1C1CC[C@@H]3[C@@]4(C)CCCNC(C)(C)[C@@H]4CC[C@@]3(C)[C@]1(C)CC2` (stereo not given in full) was -60.3% (active).
For `CCCn1c(=O)c2[nH]c(-c3ccc(OCc4nc5ccc(F)cc5[nH]4)cc3)nc2n(CCC)c1=O`, the growth is 3.12% (active).
The same measure, in the same setting: the value for `COC[C@@H](CC(C)C)N=C1NC(=O)/C(=C/c2ccc3ncsc3c2)N1` was 19.2% (inactive); that for `COc1ccc(C=CC(=O)c2ccc(-n3c(C)nc4c(cnn4-c4ccccc4)c3=O)cc2)cc1` was 9.71% (active).
The same measure, in the same setting: the value for `O=C(c1ccc(Cl)cc1)C1[C@H](c2ccccc2Br)[C@@H](c2ccccc2)NC12C(=O)Nc1ccc(Br)cc12` (stereo not given in full) was 3.99% (active); that for `O=C(Nc1cccc(C(F)(F)F)c1)c1cncc(C#Cc2cnc3ccc(N4CCOCC4)nn23)c1` was 0.369% (active).
On the same count and under the same terms, the result for `N#Cc1c(-c2ccc(F)cc2)nc(SCc2ccc([N+](=O)[O-])cc2)nc1N1CCOCC1` reads 64.4% (inactive); that for `NS(=O)(=O)c1ccc(NC(=O)CSc2ccc(-c3ccc(Cl)cc3)nn2)c(Br)c1`, 26.6% (inactive).
With `CC(=O)NCC1=C(C)C=C2C(=O)[C@](C)(O)C3(CC3)C(C)=C21`, the growth is -45.1% (active).
As for `CC(=O)Nc1nc(-c2ccc(N3CCN(C)CC3)c(NS(=O)(=O)c3cccc4c(N(C)C)cccc34)c2)cs1`, the growth was 28.2% (inactive).
Still for that read-out and setting: the value for `O=C(CSc1nnc(-c2ccc3nc(-c4ccc(Cl)cc4)[nH]c3c2)o1)Nc1ccc(Br)cc1` was -61.9% (active); that for `COc1cc2c3c(n(CCCNCCO)c(=O)c2cc1OC)-c1nc2c(cc1C3=O)OCO2` was -49.8% (active); that for `Cc1ccc(NCC(=O)Nn2c(COc3ccccc3)nc3ccccc3c2=O)cc1` was 85.1% (inactive).
On the same count and under the same terms, the result for `O=C(c1ccccc1)n1ccc(-c2cc3cc(Br)ccc3oc2=O)n1` reads 16% (inactive); that for `Cc1ccc(CSc2nc(Cl)c(C#N)c(-c3ccc(F)cc3)n2)cc1`, 59.3% (inactive); that for `COc1cc(/C=C/C(=O)c2ccc(F)cc2)ccc1Oc1nc(Nc2ccc(F)cc2)nc(N(C)C)n1`, 30.2% (inactive).
For `COc1cc2oc(-c3cccc(C(=O)Nc4ccc(Cl)cc4)c3)cc(=O)c2c(OCCNC(=O)CNC(=O)OC(C)(C)C)c1OC`, the growth is 41.6% (inactive).
